The results in this text go back to paper PMC7862700, “An all-to-all approach to the identification of sequence-specific readers for epigenetic DNA modifications on cytosine”.

Common to all, as to assay: DAPPL (digital affinity profiling via proximity ligation, sequencing); 10 mM Tris-HCl pH 7.5, 50 mM NaCl, 1 mM DTT, 4% glycerol, room temperature, 30 min; GST-TFs on glutathione beads, 16-mer random dsDNA library, 0.1% formaldehyde crosslink after washing; high values mean tight binding
Assay [1] addresses T1, FLI1 (Homo sapiens, UniProt Q01543 1-452).
T1 sequence: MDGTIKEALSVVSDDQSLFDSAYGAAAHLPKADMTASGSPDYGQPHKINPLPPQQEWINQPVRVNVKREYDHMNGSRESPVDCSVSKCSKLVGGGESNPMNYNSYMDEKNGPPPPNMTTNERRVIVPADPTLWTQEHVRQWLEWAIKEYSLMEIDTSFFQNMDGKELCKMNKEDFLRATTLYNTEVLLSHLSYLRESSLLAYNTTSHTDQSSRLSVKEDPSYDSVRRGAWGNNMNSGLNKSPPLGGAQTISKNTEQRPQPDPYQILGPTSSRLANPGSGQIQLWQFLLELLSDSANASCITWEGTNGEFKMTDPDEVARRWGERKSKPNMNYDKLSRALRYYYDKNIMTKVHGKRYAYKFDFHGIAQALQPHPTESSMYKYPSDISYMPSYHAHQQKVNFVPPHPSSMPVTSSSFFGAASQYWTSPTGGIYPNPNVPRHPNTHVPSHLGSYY
To be noted: protein: recombinant; tags: N-terminal GST; dsDNA, one strand shown. A digest of the protocol: (§1)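 The binding signal reported is, for every hexamer, its read frequency for a factor over its read frequency for the tag-only sample. Reads came from pools of yeast-expressed, GST-fused human transcription factors on glutathione beads, barcoded with DNA and mixed with that sample, which were incubated with 200 nmole of a random double-stranded 16-mer DNA library in Tris/NaCl/DTT/glycerol buffer at room temperature for 30 min. After washing, the pools were crosslinked with 0.1% formaldehyde, proximity-ligated with BsaI/T4 ligase for 1 h at 37 °C, PCR-amplified and sequenced on an Illumina NextSeq500.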

For assay [2], the target named is T2, ELK1 (Homo sapiens, UniProt P19419 1-428).
T2 sequence: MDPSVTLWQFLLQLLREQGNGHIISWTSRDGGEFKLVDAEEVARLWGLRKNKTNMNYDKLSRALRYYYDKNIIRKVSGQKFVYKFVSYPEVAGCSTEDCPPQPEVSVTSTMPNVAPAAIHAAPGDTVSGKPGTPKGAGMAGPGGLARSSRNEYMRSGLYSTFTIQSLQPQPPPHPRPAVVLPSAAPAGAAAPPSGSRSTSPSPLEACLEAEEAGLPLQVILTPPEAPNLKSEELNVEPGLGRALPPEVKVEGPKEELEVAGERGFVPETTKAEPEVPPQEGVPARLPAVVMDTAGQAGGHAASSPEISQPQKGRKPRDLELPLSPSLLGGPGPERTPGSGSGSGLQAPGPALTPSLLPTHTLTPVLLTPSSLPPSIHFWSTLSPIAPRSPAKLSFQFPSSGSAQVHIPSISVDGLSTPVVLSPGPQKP
To be noted: protein: recombinant; tags: N-terminal GST; dsDNA, one strand shown. A digest of the protocol:
as §1

Assay [3] deals with T3, GABPA (Homo sapiens, UniProt Q06546 1-454).
T3 sequence: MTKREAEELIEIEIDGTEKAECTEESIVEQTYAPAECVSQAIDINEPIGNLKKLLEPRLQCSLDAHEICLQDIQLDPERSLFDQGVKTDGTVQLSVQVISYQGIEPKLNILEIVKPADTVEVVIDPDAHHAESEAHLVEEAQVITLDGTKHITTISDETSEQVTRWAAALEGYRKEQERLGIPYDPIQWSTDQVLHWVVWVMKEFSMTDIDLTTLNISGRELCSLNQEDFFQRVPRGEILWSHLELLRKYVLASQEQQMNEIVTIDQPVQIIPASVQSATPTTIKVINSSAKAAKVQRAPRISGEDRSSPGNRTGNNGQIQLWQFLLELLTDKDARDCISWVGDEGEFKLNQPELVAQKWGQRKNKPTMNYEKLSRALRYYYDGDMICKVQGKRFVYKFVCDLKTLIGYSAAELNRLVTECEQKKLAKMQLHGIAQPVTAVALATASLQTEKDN
The note with it: protein: recombinant; tags: N-terminal GST; dsDNA, one strand shown. A digest of the protocol:
as §1

Assay [4] has as its target T4, ERG (Homo sapiens, UniProt P11308 1-479).
T4 sequence: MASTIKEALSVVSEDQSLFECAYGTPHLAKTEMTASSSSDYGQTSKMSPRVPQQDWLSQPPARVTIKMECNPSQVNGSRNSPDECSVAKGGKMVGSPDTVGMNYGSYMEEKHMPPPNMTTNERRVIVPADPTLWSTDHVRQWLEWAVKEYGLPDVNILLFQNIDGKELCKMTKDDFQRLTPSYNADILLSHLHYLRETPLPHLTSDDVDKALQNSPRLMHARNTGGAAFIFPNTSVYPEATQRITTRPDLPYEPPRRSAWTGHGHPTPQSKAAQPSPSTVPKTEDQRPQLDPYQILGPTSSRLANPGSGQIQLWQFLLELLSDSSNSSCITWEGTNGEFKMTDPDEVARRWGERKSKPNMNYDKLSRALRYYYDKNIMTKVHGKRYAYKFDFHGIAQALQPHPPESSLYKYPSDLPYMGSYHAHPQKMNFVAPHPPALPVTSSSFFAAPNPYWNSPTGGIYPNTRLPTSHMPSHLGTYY
To be noted: protein: recombinant; tags: N-terminal GST; dsDNA, one strand shown. A digest of the protocol: as §1

The target in assay [5] is ELF1 (Homo sapiens, UniProt P32519 1-619). The note with it: protein: recombinant; tags: N-terminal GST; dsDNA, one strand shown. A digest of the protocol: as §1
The target of assay [6] is T5, EHF (Homo sapiens, UniProt Q9NZC4 1-300).
T5 sequence: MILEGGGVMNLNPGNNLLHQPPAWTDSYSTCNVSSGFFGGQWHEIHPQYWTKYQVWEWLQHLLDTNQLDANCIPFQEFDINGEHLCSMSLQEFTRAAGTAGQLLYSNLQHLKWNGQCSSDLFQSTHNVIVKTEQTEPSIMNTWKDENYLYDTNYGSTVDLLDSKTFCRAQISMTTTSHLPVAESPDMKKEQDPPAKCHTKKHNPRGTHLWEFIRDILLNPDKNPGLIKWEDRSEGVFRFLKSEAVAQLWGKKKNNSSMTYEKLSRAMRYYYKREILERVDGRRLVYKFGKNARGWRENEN
The note with it: protein: recombinant; tags: N-terminal GST; dsDNA, one strand shown. A digest of the protocol:
as §1

For assay [7], the target named is T6, ELK3 (Homo sapiens, UniProt P41970 1-407).
T6 sequence: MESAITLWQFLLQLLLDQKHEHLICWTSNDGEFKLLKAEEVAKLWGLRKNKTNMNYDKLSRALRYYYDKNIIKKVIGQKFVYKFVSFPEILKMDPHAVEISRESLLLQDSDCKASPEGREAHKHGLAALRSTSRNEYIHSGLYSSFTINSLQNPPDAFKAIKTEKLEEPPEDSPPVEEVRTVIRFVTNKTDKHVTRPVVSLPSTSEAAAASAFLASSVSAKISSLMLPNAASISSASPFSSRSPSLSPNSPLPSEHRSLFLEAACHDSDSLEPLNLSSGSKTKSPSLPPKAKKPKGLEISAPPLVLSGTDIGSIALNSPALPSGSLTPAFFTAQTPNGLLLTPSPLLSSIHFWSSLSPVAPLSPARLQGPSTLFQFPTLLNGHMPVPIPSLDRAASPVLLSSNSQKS
To be noted: protein: recombinant; tags: N-terminal GST; dsDNA, one strand shown. A digest of the protocol:
as §1

In assay [8] the target is T7, FEV (Homo sapiens, UniProt Q99581 1-238).
T7 sequence: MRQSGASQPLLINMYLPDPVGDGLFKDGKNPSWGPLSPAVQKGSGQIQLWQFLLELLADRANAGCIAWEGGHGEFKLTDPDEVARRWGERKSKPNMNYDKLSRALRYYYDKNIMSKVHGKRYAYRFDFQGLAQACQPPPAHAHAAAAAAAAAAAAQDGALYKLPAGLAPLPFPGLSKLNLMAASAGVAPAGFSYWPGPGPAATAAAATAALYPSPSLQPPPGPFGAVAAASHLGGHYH
To be noted: protein: recombinant; tags: N-terminal GST; dsDNA, one strand shown. A digest of the protocol: as §1

The target of assay [9] is ETV5 (Homo sapiens, UniProt P41161 1-510). The note with it: protein: recombinant; tags: N-terminal GST; dsDNA, one strand shown. A digest of the protocol: as §1
In assay [10] the target is HSF1 (Homo sapiens, UniProt Q00613 1-529). To be noted: protein: recombinant; tags: N-terminal GST; chain copies: 3; dsDNA, one strand shown. A digest of the protocol: as §1
Assay [11] deals with T8, SPIC (Homo sapiens, UniProt Q8N5J4 1-248).
T8 sequence: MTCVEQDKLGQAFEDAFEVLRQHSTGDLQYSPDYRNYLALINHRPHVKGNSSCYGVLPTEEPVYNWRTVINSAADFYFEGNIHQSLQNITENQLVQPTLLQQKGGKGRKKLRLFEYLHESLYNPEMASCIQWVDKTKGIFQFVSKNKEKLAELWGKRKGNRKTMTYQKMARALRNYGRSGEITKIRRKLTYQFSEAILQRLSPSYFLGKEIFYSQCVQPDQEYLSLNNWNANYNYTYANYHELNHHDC
To be noted: protein: recombinant; tags: N-terminal GST; dsDNA, one strand shown. A digest of the protocol: as §1

Assay [12] addresses ELF4 (Homo sapiens, UniProt Q99607 1-663). The note with it: protein: recombinant; tags: N-terminal GST; dsDNA, one strand shown. A digest of the protocol:
as §1

The target in assay [13] is T9, ELK4 (Homo sapiens, UniProt P28324-2 1-405).
T9 sequence: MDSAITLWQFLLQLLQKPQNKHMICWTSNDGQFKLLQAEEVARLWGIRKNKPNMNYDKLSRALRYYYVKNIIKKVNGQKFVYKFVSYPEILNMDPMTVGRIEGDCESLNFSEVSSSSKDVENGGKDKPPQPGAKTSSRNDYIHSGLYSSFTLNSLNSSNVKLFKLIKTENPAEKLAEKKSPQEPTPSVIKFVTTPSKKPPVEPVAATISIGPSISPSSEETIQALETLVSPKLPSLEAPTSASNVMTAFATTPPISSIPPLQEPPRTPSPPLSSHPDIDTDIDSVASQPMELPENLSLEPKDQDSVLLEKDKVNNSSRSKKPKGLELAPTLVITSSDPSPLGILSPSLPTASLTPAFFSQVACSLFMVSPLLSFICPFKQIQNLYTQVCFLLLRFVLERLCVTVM
To be noted: protein: recombinant; tags: N-terminal GST; dsDNA, one strand shown. A digest of the protocol: as §1

For assay [14], the target named is T10, ETV2 (Homo sapiens, UniProt O00321 1-342).
T10 sequence: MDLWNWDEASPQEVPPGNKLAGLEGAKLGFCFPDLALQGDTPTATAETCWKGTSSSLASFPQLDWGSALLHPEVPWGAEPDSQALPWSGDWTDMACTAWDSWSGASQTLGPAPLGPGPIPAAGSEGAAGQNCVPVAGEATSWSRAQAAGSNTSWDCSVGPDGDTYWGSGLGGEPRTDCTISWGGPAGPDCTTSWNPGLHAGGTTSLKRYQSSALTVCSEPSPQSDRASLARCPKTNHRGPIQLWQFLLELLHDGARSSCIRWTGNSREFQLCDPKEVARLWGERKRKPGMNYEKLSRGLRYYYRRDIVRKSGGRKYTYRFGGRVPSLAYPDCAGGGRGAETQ
The note with it: protein: recombinant; tags: N-terminal GST; dsDNA, one strand shown. A digest of the protocol: as §1

The target of assay [15] is T11, ELF3 (Homo sapiens, UniProt P78545 1-371).
T11 sequence: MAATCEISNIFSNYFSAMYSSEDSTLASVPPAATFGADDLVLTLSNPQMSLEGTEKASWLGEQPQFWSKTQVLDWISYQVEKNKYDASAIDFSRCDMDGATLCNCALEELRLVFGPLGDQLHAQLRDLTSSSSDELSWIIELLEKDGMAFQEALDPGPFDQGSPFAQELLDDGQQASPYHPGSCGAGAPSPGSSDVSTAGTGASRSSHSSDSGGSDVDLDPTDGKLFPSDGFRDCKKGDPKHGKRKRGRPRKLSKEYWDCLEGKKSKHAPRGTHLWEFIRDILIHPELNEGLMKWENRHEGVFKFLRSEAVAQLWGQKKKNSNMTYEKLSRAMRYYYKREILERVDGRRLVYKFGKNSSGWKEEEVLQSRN
To be noted: protein: recombinant; tags: N-terminal GST; dsDNA, one strand shown. A digest of the protocol: as §1

For assay [16], the target named is ETV1 (Homo sapiens, UniProt P50549 1-477). The note with it: protein: recombinant; tags: N-terminal GST; dsDNA, one strand shown. A digest of the protocol:
as §1

Chain of ETV1 (P50549 whole entry): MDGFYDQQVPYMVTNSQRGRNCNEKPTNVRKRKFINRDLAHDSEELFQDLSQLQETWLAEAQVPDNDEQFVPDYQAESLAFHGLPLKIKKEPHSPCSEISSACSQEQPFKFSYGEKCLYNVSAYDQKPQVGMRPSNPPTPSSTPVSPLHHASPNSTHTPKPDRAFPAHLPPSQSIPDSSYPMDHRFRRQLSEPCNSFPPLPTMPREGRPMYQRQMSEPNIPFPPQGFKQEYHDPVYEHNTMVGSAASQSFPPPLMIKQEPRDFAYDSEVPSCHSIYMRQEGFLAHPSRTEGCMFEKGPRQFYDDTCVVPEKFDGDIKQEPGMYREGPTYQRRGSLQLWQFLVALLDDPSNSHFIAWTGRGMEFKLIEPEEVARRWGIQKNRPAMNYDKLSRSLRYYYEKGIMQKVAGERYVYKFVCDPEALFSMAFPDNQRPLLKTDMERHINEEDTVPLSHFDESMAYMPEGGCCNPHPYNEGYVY
Chain of ELF4 (Q99607 whole entry): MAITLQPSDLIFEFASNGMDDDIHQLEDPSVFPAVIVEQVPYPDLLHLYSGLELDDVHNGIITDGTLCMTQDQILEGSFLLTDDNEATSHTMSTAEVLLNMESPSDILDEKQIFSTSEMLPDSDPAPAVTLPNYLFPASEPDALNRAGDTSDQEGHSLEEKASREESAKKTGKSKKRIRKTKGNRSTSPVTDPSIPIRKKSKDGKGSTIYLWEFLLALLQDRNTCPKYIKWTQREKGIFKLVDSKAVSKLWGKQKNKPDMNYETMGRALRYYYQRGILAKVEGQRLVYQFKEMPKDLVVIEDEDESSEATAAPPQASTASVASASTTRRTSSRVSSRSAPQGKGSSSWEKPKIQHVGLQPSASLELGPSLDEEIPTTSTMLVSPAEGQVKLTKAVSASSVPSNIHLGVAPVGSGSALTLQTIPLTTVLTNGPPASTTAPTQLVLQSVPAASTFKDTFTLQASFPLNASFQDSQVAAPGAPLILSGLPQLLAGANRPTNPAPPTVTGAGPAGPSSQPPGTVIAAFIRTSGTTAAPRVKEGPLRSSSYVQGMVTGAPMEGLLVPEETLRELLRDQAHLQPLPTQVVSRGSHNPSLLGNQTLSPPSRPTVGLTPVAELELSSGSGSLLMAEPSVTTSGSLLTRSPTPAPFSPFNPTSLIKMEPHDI
Chain of ELF1 (P32519 whole entry): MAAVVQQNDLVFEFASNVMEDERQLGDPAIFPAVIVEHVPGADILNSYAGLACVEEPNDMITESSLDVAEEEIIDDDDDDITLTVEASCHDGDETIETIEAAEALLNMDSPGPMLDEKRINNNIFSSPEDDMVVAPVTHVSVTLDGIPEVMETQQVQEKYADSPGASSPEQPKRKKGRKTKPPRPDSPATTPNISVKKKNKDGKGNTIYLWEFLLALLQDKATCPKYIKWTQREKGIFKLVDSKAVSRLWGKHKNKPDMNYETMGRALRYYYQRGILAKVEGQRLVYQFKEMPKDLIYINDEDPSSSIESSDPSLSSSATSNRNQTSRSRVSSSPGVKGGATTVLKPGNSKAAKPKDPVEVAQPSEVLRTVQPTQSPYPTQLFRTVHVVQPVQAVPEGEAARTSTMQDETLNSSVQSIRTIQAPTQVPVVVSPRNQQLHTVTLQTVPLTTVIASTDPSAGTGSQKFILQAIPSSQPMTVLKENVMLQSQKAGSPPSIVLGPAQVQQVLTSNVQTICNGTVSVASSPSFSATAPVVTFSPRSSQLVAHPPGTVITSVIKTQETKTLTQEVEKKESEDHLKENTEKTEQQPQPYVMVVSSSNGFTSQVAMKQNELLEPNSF
Chain of ETV5 (P41161 whole entry): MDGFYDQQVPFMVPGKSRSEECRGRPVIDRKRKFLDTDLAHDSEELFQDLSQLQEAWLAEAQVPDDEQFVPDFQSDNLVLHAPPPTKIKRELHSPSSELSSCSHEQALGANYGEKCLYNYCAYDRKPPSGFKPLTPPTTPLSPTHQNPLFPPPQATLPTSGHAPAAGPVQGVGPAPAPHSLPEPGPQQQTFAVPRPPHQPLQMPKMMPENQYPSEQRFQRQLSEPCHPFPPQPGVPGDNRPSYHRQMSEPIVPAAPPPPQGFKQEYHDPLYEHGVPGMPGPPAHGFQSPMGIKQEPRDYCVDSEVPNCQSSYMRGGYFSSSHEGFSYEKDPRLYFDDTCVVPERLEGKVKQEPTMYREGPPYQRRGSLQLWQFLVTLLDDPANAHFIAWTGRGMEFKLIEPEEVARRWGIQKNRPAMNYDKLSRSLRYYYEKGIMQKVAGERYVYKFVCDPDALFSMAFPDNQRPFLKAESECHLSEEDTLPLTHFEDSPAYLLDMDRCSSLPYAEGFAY
Chain of HSF1 (Q00613 whole entry): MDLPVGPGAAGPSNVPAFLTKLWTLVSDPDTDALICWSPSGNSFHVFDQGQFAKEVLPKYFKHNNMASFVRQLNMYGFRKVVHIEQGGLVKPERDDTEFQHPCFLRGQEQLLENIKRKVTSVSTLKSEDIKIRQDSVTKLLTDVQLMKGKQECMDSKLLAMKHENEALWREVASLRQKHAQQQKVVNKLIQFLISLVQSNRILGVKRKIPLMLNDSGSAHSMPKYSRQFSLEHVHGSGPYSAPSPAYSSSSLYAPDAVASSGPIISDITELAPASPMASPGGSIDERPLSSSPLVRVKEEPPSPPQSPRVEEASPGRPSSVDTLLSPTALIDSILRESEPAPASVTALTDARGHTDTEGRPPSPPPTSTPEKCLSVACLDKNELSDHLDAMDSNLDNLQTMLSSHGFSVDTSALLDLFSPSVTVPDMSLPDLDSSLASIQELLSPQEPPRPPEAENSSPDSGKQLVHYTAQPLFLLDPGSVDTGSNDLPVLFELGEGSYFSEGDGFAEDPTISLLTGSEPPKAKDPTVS

In the case of CACCGA, the binding signal in assay [1] is 1.01 fold enrichment (6-mer frequency, TF over GST control); in assay [2], 1.01 fold enrichment (6-mer frequency, TF over GST control); in assay [3], 1.08 fold enrichment (6-mer frequency, TF over GST control); in [4], 1.08 fold enrichment (6-mer frequency, TF over GST control); in [5], 1.11 fold enrichment (6-mer frequency, TF over GST control); in assay [6], 1.08 fold enrichment (6-mer frequency, TF over GST control). Further, the binding signal in assay [7] was 1 fold enrichment (6-mer frequency, TF over GST control); in assay [8], 1.1 fold enrichment (6-mer frequency, TF over GST control); in [9] it was 1.1 fold enrichment (6-mer frequency, TF over GST control); in assay [10], 1.06 fold enrichment (6-mer frequency, TF over GST control); in assay [11], 1.05 fold enrichment (6-mer frequency, TF over GST control); in [12] it was 1.08 fold enrichment (6-mer frequency, TF over GST control). For the same sequence, the binding signal in [13] was 1.13 fold enrichment (6-mer frequency, TF over GST control); in assay [14], 1.1 fold enrichment (6-mer frequency, TF over GST control); in assay [15], 1.04 fold enrichment (6-mer frequency, TF over GST control); in assay [16] it was 1.1 fold enrichment (6-mer frequency, TF over GST control).
